This is a sample that favours compounds with a hit; in the whole collection about 1.7% have one here.
GLP-1R agonist: GLP-1 receptor (human) agonism; actives 0.007% (n = 380,000); P43220; Potency, µM (series often up to 45.6 µM), hits mostly activators; AID 624172; HEK293 GLP-1R CRE-luciferase, luminescence, 4-6 h; cells express a hypersensitive GLP-1R form
Target sequence (P43220 whole entry, looked up): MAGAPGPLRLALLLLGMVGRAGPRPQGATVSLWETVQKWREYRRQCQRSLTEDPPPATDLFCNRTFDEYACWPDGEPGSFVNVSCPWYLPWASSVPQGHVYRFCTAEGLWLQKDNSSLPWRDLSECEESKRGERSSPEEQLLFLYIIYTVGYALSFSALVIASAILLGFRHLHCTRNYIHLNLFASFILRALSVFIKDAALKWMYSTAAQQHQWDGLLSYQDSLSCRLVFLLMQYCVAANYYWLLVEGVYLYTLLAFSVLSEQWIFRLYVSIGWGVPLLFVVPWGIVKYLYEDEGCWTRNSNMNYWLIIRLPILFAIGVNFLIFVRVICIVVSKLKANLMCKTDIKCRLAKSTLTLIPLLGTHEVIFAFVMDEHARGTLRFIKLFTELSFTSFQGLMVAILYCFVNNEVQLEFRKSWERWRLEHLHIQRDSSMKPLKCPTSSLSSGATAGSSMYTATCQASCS
GLP-1R inv ag: acts as inverse agonist at human GLP-1 receptor. HEK293 GLP-1R CRE-luciferase, luminescence, 24 h; GLP-1R form is constitutively active. P43220. actives 1.6% (n = 410,000). Potency, µM (highest dose often 38.3 µM), hits mostly inhibitors; further: nearly all actives have a fitted effect of over 55% in size
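qHTS in 1536-well format: reporter HEK293 cells expressing constitutive GLP-1R activity in DMEM + 10% Nu serum, 24 hr with compounds at 37 deg C, luminescence read after 12 min with detection reagent.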
HEK293 tox: cytotoxic in the GLP-1 receptor inverse agonist counter-screen | HEK293 cAMP-luciferase reporter cells, luminescence, 24 h | Potency, µM (highest dose often 38.3 µM), actives largely listed as inhibitors | actives 0.13% (n = 410,000) | AID 624418;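 further: loss of luciferase light is scored as toxicity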
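Step one: seed cells (200 cells/uL, DMEM with 10% Nu serum, 1% pen-strep). Step two: 12-hour incubation at 37 deg C. Step three: pin 23 nL compound, incubate 24 hr. Step four: add luciferase reagent, read luminescence 12 min later.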
Each line names hits and unclear results; the compound was inactive in the other large screens. The call rests on the fitted dose curve; in most records, active means well fitted curve in the direction sought with a large enough effect; inconclusive means small, poorly fitted or top-dose-only effect, or another doubt; inactive means no such curve, though single readings can be large; an effect the other way counts as inactive or inconclusive.

COc1cc(CNC(C)(C)CO)cc(Br)c1OCc1ccc(Cl)cc1Cl	GLP-1R inv ag inconclusive
CCOC(=O)CC(=O)CSc1nc2c(sc(=S)n2-c2ccc(C)c(C)c2)c(=O)[nH]1	GLP-1R inv ag 8.9µM
CN(Cc1ccc(Cl)cc1Cl)C(=O)c1cc(=O)c2ccccc2o1	GLP-1R inv ag inconclusive
COc1ccc(C)cc1N/C(N)=N/c1nc(C)cc(C)n1	none
CC1CN(C(=O)CCC(=O)NCc2ccccc2)c2cc(Cl)ccc2O1 (stereo not given)	GLP-1R inv ag 10µM
COc1cccc(/C=N/Nc2nnc(C)n2N)c1O	GLP-1R inv ag 10µM, HEK293 tox inconclusive
CCN(CC)CCCNC(=O)c1oc2ccc(S(=O)(=O)N3CC(C)CC(C)C3)cc2c1C (stereo not given)	GLP-1R inv ag 1.4µM, HEK293 tox inconclusive
CC(=O)Nc1ccc(NC(=O)CSc2nc3c([nH]c4ccccc43)c(=O)n2-c2ccccc2F)cc1	none
O=C(NCc1ccccc1F)C12CC3CC(CC(C3)C1)C2	none
O=C(CN1C(=O)C2CC=CCC2C1=O)Nc1nc(-c2ccc(F)c(F)c2)cs1 (stereo not given)	GLP-1R inv ag inconclusive
Cc1ccccc1C(=O)Nc1nc2nc(-c3ccccc3)cc(=O)n2[nH]1	none (no result: GLP-1R agonist)
CC(C)Cc1ccc(C(C)C(N)=Nc2ccc(O)cc2)cc1 (stereo not given)	GLP-1R inv ag 12.6µM, HEK293 tox inconclusive
Cc1ccccc1C(=O)Nc1nnc(S(=O)(=O)N2CCc3ccccc32)s1	none (no result: GLP-1R agonist)
Cc1ccc(/C=C/c2nc3ccccc3[nH]2)cc1	GLP-1R inv ag 2.51µM (no result: GLP-1R agonist)
CCCOc1ccccc1C(=O)Nc1nc2c(s1)CCCC2	GLP-1R inv ag inconclusive (no result: GLP-1R agonist)
Cc1nc(SCc2nc3cc(Cl)c(F)cc3[nH]2)c2oc3ccccc3c2n1	none (no result: GLP-1R inv ag, HEK293 tox)
O=C(C(c1ccccc1)c1ccccc1)N1CCCc2ccccc21	GLP-1R inv ag 5µM
CCCCN1CC(COCc2ccccc2)Oc2cccc(Oc3ccc(C)cc3)c2S1(=O)=O (stereo not given)	GLP-1R inv ag 7.9µM
CCOc1ccc(C(=O)NCC(=O)OCc2cc(C(C)=O)ccc2OC)cc1	none
O=C(c1ccc2c(=O)n3c(nc2c1)CCCCC3)N1CCCCC1	none
CN(C)CCCN(C(=O)CCc1ccccc1)c1nc2ccc(Cl)cc2s1	GLP-1R inv ag 3.55µM, HEK293 tox inconclusive
Cc1ccc(-c2cc(C(=O)Nc3ccc(S(=O)(=O)Nc4cc(C)on4)cc3)c3ccccc3n2)c(C)c1	GLP-1R inv ag inconclusive
O=C(CN(C(=O)c1csnn1)c1cccc2ccccc12)NCc1ccccc1	none
Cc1cc(C(=O)NCC(=O)OCC(=O)NCCc2ccccc2)ccc1[N+](=O)[O-]	none
CCOC(=O)C1CCN(C(=O)C2CCN(S(=O)(=O)c3c(C)noc3/C=C/c3ccc(C)cc3)CC2)CC1	GLP-1R inv ag inconclusive
COc1ccccc1NC(=O)CN1C(=O)CC(c2ccc(C)c(C)c2)=Nc2ccccc21	GLP-1R inv ag 10µM (no result: GLP-1R agonist)
Cc1ccc(NC(=S)N/N=C2/CCCCc3ccccc32)cc1	GLP-1R inv ag 3.5µM
CCOc1ccc2nc(N(CCCN(C)C)C(=O)c3ccc4c(c3)CCCC4)sc2c1	GLP-1R inv ag inconclusive, HEK293 tox inconclusive
CC1(C)C2CCC1(C)C(Nc1ccccc1)C2 (stereo not given)	none
CCN(CC)S(=O)(=O)c1cccc(NC(=O)CC2CCCC2)c1	GLP-1R inv ag inconclusive
Cc1oc2c(c1C(=O)O)C(=O)c1ccccc1C2=O	none
Cc1cccc(-c2cc(NC(=O)COc3ccccc3F)n(-c3ccccc3)n2)c1	none (no result: GLP-1R agonist)
CN1CCN(NC(=O)c2cn(-c3ccccc3)nc2-c2cccs2)CC1	none
CC(=O)c1ccc(N(CC(=O)NCCc2ccccc2)C(=O)c2csnn2)cc1	none
Cc1c(N2C(=O)/C(=C/c3ccccc3)SC2=S)c(=O)n(-c2ccccc2)n1C	GLP-1R inv ag inconclusive
COc1ccccc1C(C[N+](=O)[O-])c1c[nH]c2ccccc12 (stereo not given)	GLP-1R inv ag 10µM
Cc1ccc(C)c(N2CCN(C(=O)C(CC(C)C)NS(=O)(=O)c3ccc4nc(C)sc4c3)CC2)c1 (stereo not given)	GLP-1R inv ag inconclusive (no result: GLP-1R agonist)
CCN(CC)C(=O)c1[nH]cnc1C(=O)NCC(=O)OC(C)(C)C	none
O=C(NC1(C(F)(F)F)NC(=O)N(CCc2ccccc2)C1=O)c1ccc(Cl)cc1 (stereo not given)	GLP-1R inv ag inconclusive
COc1ccc(C)cc1NC(=O)Cn1c(=O)cc(C)c2c(C)nn(C)c21	GLP-1R inv ag inconclusive (no result: GLP-1R agonist)
COc1cccc(NC(=O)CN(C)C(=O)c2csc3c2CCCC3)c1	GLP-1R inv ag inconclusive
COc1ccc(-n2cc(C#N)c(=O)n(Cc3ccc(F)cc3)c2=O)cc1	none
CC(C)c1ccc(S(=O)(=O)N2CCC(C(=O)N3CCN(c4cccc(Cl)c4)CC3)CC2)cc1	GLP-1R inv ag inconclusive
CCn1ccnc1CN(C)Cc1cn(-c2cccc(C)c2)nc1-c1cccc(F)c1	GLP-1R inv ag 12.6µM, HEK293 tox inconclusive
OC[C@@H]1CN(Cc2cccs2)C[C@H](n2cnc3c(NCc4ccncc4)ncnc32)O1	none
Cc1cccc(Oc2ccc(S(=O)(=O)N3CCCCC3)cc2NC(=O)C2=COCCO2)c1	GLP-1R inv ag 10µM
CN(Cc1cc([N+](=O)[O-])ccc1Cl)C(=O)C[n+]1ccccc1	none
CCCCC(c1nnnn1CC1CCCO1)N1CCN(c2nc3ccccc3s2)CC1 (stereo not given)	GLP-1R inv ag 10µM
O=C(OCCOc1ccc(Cl)cc1)c1cc(S(=O)(=O)N2CCCCC2)ccc1N1CCOCC1	GLP-1R inv ag 10µM
C=CCOC(=O)Nc1nc(CCNC(=O)OC(C)(C)C)c(C(=O)O)s1	none (no result: GLP-1R agonist)
CCN(CC)c1ccc(/C=N/Nc2nn[nH]n2)cc1	none
O=C(NCCCN1CCOCC1)C1CCN(S(=O)(=O)c2cccc(Cl)c2Cl)CC1	GLP-1R inv ag inconclusive
CC(=O)OCC(=O)[C@@]1(O)[C@H](C)C[C@H]2C3C[C@H](F)C4=CC(=O)C=CC4(C)C3[C@@H](O)CC21C (stereo not given in full)	none (no result: GLP-1R inv ag, HEK293 tox)
CCCC(c1nnnn1CC1CCCO1)N1CCN(c2nc3ccccc3s2)CC1 (stereo not given)	GLP-1R inv ag inconclusive
COC1=CC(=O)OC(c2cccc(Cl)c2)C1 (stereo not given)	none (no result: GLP-1R agonist)
CC(C)(C)OC(=O)N1CCc2nc(N3CCN(c4ncccn4)CC3)ncc2C1	none (no result: GLP-1R agonist)
COc1cc(CNCCO)cc(Br)c1OCc1ccccc1Cl	GLP-1R inv ag 6.3µM, HEK293 tox inconclusive
O=C(NCC(c1ccco1)N1CCN(c2ccc(F)cc2)CC1)OCc1ccccc1 (stereo not given)	GLP-1R inv ag 3.5µM
O=S(=O)(NCC(c1ccco1)N1CCN(c2ccccc2)CC1)c1ccc(F)cc1 (stereo not given)	none
Cc1onc(-c2ccccc2Cl)c1C(=O)NCc1ccccc1F	none
c1ccc(-c2csc(Nc3ccccn3)n2)cc1	GLP-1R inv ag 10µM
Cc1ccc(NC(=O)Cn2cnc3sc(C(=O)O)c(C)c3c2=O)cc1Cl	none (no result: GLP-1R agonist)
Cc1cc(/C=N/NC(=O)c2ccc(O)cc2)c(C)n1CC(C)C	none
O=C(OCC(=O)N(CCc1ccccc1)Cc1ccccc1)c1ccccc1NCCO	GLP-1R inv ag 10µM
O=c1oc(CCCO)cc2ccc(/C=C/c3cccc([N+](=O)[O-])c3)cc12	HEK293 tox inconclusive
Cc1cc(C)n(C(C)CC(=O)NCc2ccc(Cl)cc2)n1 (stereo not given)	none (no result: GLP-1R agonist)

Bioassay records from PubChem BioAssay.
